Reference: the supplement of paper PMC10382584, “Macrocyclization of linear molecules by deep learning to facilitate macrocyclic drug candidates discovery” (Nature Communications, 2023)

compound: Cc1cnc(Nc2ccc(OCCN3CCCC3)cc2)nc1Nc1cccc(S(=O)(=O)NC(C)(C)C)c1 [Fedratinib]; assay: percent of DMSO control binding (KINOMEscan); higher = weaker binding / less inhibition; extreme values may be limits of the assay; settings: concentration: 100 nM

Sequence of UniProt O96013 (O96013 whole entry, looked up): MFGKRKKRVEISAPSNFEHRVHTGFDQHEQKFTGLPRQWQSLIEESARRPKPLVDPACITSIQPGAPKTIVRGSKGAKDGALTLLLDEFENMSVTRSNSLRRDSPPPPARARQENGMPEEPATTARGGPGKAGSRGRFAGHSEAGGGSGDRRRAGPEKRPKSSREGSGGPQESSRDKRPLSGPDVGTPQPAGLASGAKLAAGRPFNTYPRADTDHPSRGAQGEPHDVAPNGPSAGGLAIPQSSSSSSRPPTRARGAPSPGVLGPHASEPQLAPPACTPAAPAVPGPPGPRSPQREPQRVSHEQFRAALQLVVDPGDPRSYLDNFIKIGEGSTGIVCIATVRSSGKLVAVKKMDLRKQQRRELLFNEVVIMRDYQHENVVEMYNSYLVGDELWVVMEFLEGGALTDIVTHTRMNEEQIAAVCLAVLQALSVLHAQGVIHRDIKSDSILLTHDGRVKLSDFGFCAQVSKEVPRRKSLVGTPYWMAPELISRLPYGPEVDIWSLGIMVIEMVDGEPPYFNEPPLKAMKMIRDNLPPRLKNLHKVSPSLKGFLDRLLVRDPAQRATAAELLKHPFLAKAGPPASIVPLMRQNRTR
Sequence of UniProt Q16584 (Q16584 whole entry, looked up): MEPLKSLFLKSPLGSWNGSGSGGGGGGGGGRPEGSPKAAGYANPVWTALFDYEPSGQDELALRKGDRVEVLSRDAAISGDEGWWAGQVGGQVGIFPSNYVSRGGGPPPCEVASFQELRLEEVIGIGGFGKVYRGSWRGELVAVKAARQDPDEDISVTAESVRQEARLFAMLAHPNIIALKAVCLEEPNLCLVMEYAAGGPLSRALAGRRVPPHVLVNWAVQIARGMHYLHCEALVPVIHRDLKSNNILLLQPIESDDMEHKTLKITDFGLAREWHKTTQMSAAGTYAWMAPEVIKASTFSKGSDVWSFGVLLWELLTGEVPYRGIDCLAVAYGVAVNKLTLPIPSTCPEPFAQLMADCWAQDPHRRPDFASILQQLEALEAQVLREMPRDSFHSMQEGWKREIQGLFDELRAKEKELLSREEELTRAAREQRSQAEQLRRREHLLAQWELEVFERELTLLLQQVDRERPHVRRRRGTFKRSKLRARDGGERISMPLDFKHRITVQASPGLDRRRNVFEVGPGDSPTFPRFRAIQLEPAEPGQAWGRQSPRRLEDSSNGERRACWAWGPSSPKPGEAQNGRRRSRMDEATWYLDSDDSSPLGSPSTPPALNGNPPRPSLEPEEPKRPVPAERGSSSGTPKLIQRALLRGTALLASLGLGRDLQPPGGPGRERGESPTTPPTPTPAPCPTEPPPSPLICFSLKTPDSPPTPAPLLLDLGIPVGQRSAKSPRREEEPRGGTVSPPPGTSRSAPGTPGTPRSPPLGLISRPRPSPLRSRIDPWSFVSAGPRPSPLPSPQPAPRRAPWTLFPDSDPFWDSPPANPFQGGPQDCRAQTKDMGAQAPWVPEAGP
Sequence of UniProt P29376 (P29376 whole entry): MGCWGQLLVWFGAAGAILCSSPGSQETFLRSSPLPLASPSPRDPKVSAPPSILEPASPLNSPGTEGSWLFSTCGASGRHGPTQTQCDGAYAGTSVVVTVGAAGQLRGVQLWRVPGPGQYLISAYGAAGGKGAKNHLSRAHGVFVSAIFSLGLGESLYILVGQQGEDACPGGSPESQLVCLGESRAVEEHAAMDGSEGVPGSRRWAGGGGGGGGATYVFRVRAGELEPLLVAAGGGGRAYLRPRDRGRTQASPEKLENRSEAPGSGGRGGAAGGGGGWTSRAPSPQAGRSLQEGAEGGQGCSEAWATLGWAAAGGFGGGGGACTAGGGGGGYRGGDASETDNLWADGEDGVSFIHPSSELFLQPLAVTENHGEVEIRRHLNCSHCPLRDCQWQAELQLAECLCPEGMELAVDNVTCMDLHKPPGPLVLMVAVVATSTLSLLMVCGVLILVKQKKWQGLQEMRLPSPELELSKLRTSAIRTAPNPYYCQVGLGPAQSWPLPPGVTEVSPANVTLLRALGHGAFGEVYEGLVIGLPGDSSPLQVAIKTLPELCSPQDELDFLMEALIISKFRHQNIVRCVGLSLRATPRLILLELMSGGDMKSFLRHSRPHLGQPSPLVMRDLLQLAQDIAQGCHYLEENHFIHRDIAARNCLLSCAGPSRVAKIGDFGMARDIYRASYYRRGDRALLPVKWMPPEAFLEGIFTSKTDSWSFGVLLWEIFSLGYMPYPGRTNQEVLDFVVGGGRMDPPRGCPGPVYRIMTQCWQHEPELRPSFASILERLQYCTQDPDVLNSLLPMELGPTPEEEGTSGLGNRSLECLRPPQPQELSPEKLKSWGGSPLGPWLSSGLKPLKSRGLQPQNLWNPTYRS
Sequence of UniProt Q59H18 (Q59H18 whole entry): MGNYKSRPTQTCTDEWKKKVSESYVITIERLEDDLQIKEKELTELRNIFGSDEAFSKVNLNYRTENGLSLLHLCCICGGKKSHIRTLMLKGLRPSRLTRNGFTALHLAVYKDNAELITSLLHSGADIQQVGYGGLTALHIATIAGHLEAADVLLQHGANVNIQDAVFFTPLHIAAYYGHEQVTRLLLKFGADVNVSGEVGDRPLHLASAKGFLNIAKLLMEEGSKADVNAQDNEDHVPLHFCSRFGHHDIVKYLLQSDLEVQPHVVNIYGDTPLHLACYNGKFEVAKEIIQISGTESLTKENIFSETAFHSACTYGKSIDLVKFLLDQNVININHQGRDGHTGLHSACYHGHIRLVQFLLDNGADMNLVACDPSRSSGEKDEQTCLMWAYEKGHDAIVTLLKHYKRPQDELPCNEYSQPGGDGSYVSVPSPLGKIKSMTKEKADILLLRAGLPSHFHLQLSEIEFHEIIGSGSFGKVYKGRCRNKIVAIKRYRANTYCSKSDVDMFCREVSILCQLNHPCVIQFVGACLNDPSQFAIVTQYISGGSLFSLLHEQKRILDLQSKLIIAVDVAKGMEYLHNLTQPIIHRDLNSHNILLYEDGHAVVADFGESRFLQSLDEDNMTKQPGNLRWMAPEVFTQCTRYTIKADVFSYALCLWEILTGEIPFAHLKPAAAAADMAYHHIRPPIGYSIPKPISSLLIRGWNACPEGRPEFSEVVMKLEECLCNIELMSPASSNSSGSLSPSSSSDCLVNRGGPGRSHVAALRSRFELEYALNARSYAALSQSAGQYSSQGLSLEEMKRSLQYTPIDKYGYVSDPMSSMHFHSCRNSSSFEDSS
Sequence of UniProt P08581 (P08581 whole entry Y1235D, looked up): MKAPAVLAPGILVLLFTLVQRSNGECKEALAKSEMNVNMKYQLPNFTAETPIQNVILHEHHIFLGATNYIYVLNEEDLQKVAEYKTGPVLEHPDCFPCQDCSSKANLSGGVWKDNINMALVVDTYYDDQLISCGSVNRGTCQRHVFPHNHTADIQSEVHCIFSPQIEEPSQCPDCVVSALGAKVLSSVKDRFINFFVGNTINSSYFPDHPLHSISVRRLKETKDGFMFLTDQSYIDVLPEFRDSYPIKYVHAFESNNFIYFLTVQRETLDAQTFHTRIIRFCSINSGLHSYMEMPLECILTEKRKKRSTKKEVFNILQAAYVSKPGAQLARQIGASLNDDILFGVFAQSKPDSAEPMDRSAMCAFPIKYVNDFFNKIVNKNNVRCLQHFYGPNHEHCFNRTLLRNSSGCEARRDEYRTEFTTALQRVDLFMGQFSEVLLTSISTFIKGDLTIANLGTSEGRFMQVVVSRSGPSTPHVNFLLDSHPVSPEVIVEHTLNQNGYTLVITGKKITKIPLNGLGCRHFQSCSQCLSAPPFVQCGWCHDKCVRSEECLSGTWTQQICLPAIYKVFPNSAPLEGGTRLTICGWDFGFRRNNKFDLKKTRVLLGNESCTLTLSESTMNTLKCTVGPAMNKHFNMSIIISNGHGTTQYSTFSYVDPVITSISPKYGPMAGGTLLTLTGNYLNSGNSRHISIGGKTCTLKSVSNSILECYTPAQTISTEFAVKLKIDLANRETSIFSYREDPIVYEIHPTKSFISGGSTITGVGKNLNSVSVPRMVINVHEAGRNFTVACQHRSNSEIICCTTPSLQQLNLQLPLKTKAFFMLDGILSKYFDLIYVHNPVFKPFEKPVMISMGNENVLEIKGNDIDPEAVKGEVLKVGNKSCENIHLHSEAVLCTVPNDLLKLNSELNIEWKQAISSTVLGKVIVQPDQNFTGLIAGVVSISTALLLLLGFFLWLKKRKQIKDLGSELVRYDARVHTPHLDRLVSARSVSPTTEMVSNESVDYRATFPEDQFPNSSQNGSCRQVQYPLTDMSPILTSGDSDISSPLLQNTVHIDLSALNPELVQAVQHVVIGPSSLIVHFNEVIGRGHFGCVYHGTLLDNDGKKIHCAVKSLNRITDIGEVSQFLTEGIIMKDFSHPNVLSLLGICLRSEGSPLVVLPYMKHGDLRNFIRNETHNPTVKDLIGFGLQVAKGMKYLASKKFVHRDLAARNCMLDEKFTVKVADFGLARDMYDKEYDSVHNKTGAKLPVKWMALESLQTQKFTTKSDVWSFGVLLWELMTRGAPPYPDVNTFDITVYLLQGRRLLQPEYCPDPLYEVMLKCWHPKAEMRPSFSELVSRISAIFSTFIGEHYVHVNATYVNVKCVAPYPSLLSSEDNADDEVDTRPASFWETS
Sequence of UniProt P07948 (P07948 whole entry, looked up): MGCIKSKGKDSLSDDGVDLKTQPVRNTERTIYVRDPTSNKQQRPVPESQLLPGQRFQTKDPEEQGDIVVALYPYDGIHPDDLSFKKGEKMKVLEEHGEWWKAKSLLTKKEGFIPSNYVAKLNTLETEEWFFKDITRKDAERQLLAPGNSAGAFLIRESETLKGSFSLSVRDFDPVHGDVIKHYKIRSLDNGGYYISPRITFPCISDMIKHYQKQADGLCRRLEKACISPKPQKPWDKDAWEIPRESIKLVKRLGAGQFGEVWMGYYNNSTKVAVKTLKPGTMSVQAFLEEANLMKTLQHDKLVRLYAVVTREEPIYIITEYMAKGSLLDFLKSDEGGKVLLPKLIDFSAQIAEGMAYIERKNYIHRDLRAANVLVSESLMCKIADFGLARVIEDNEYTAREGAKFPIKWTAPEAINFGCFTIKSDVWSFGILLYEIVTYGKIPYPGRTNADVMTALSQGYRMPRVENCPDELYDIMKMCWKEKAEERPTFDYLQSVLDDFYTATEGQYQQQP

Target | percent of DMSO control binding [%]
AMPK-alpha2 (UniProt P54646) | 100
DAPK2 (UniProt Q9UIK4) | 16
PIP5K2C (UniProt Q8TBX8) | 100
SYK (UniProt P43405) | 100
p38-alpha (UniProt Q16539) | 78
MUSK (UniProt O15146) | 96
TYK2(JH1domain-catalytic) (UniProt P29597) | 8.8
MLK3 (UniProt Q16584) | 100
EPHB1 (UniProt P54762) | 100
TTK (UniProt P33981) | 75
ROCK1 (UniProt Q13464) | 40
EPHB4 (UniProt P54760) | 100
MKNK1 (UniProt Q9BUB5) | 88
MET(Y1235D) (UniProt P08581) | 100
RSK3(Kin.Dom.1-N-terminal) | 100
TNNI3K (UniProt Q59H18) | 97
SgK110 (UniProt P0C264) | 100
SRMS (UniProt Q9H3Y6) | 70
PIKFYVE (UniProt Q9Y2I7) | 83

Target | percent of DMSO control binding [%]
RPS6KA4(Kin.Dom.1-N-terminal) (UniProt O75676) | 100
BRAF(V600E) | 95
LYN (UniProt P07948) | 100
IGF1R (UniProt P08069) | 100
TAK1 (UniProt O43318) | 81
PAK4 (UniProt O96013) | 100
PFCDPK1(P.falciparum) | 100
LTK (UniProt P29376) | 100
ZAK (UniProt Q9NYL2) | 81
DCAMKL2 (UniProt Q8N568) | 97
MYLK2 (UniProt Q9H1R3) | 100
ERBB3 (UniProt P21860) | 97
MAP3K15 (UniProt Q6ZN16) | 61
PKN2 (UniProt Q16513) | 100
WEE2 (UniProt P0C1S8) | 100
MLK1 (UniProt P80192) | 96
PKN1 (UniProt Q16512) | 100
DDR1 (UniProt Q08345) | 100
PFTK1 (UniProt O94921) | 100
